The record followed here is publication PMC4336329 (PLoS ONE, 2015).

Out of some 310,000 compounds screened, about 14,000 (4.5%) showed an effect of 50% or more. The effect is printed as a negative number. The full list was thinned out, with strong results kept by preference.
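Also: peak tail current of the secondary pulse compared with the same well before compound.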

The target of the test is human ether-à-go-go-related gene (hERG) potassium channel (human, UniProt Q12809). The test can be described thus: primary screen, population patch clamp on CHO cells stably expressing hERG; higher = less effect of the substance.
Chain of human ether-à-go-go-related gene (hERG) potassium channel (Q12809 whole entry, looked up): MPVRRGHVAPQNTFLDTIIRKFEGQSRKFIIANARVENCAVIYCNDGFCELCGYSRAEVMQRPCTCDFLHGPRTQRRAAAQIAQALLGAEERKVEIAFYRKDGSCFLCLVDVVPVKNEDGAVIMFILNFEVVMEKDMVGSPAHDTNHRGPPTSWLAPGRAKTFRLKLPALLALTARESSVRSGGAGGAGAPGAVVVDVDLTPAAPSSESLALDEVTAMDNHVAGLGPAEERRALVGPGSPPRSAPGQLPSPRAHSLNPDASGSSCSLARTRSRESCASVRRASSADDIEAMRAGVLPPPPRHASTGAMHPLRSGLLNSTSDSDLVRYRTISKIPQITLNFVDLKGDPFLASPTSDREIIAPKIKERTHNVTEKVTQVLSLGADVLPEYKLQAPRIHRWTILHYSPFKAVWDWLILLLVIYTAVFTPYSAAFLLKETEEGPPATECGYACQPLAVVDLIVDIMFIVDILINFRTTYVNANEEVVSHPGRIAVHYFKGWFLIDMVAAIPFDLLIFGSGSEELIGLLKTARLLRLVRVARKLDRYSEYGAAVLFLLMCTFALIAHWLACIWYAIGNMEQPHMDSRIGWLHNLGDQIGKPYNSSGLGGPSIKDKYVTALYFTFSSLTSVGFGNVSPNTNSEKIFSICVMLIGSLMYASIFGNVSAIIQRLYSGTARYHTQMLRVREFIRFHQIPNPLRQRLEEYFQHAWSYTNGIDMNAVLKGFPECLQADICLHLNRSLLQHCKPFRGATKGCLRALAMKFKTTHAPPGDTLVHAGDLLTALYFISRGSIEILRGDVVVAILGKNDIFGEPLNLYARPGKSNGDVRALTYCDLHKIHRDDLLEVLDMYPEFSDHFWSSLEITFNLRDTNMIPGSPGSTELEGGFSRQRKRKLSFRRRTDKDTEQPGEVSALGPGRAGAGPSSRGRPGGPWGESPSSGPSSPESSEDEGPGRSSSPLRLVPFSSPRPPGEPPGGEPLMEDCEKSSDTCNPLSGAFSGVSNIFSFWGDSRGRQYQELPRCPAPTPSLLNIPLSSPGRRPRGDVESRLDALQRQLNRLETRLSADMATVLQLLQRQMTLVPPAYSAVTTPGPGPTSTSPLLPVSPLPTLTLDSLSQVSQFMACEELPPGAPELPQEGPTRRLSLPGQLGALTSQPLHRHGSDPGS
As to `COc1ccc(CCCC(=O)N/N=C\c2cccs2)cc1`, the “hERG current change (%, negative = inhibition) at 10uM” value was 27.2%.
Consider `COc1cc(N)c(Cl)cc1C(=O)OCC(=O)c1ccc2c(c1)NC(=O)CO2`, for which the “hERG current change (%, negative = inhibition) at 10uM” value was 1.68%.
To `Cc1cc(C)c2c(CN3CCCCC3C)cc(=O)oc2c1.Cl` (centres unmarked) belongs 13.9%; to `Cc1cccc2sc(N(CCCN(C)C)C(=O)c3cc4ccccc4oc3=O)nc12.Cl`, -54.6%; to `COc1cc2nc(CN3CCN(S(=O)(=O)c4c(F)cccc4F)CC3)[nH]c(=O)c2cc1OC`, -33.4%.
To `Cc1cccc(N2CCN(C(C)C(=O)N3CCc4ccccc43)CC2)c1C` (centres unmarked) belongs 17%.
Regarding `CS(=O)(=O)Cc1ccc(C(=O)N2CCCC2c2cccs2)cc1` (centres unmarked), the “hERG current change (%, negative = inhibition) at 10uM” value is 16.9%.
To `NC(=O)C1CCN(C(=O)CN(c2ccc3c(c2)OCCO3)S(=O)(=O)c2ccccc2)CC1` belongs -18%; to `COc1cc(OC)cc(-c2cc3nc(C)c(CCC(=O)NCc4ccccc4)c(C)n3n2)c1`, -33.8%; to `Cc1ccccc1NC(=O)CN1C(=O)S/C(=C\c2ccc(-c3cccc(C(=O)O)c3C)o2)C1=O`, 23.7%.
Under `COc1ccccc1C(=O)C1CCCN(C(=O)c2cccc(Cn3cccn3)c2)C1` (centres unmarked) stands -13%; under `CCOC(=O)N1CCN(CC(O)COc2c(C)cc(C)cc2C)CC1.Cl` (centres unmarked), -18%; under `Cc1ccc(CCn2c3c(c4ccccc42)CN(C)CC3)cn1`, -3.74%.
As to `CCN1CCN(c2ccccc2NC(=O)C(C)Oc2ccc(C(C)=O)cc2)CC1` (centres unmarked), the “hERG current change (%, negative = inhibition) at 10uM” value is on record as -51.6%.
Under `COc1ccccc1NC(=O)NNC(=O)C(C)Oc1ccc2ccccc2c1` (centres unmarked) stands 9.36%; under `CCO[C@@H]1OC(C(=O)NCc2nc3ccccc3[nH]2)=C[C@H](c2ccccc2)[C@H]1CCCO`, -25.4%.
Under `COc1ccc(NC(C)=[N+](C)CCNS(=O)(=O)c2ccc(Cl)cc2)cc1Cl.[I-]` stands -69.5%; under `O=C(COc1ccc(Br)cc1Br)NC(=S)N1CCCc2ccccc21`, -2.7%.
To `Cc1ccc(NC(=O)c2cc([N+](=O)[O-])ccc2N2CCCC2)cc1` belongs -0.291%; to `COc1ccccc1NC(=S)N(Cc1ccco1)Cc1cc2cc(C)ccc2[nH]c1=O`, 3.67%.
Consider `COc1ccc2cc(C(=O)C3CCCN(C(=O)c4ccnn4C)C3)ccc2c1` (centres unmarked), for which the “hERG current change (%, negative = inhibition) at 10uM” value came out at -41.1%.
Consider `CCCCN(C)CCN1C(=O)C2C(C(=O)Nc3ccc(C)cc3)C3C=CC2(O3)C1C(=O)NC1CCCCC1` (centres unmarked), for which the “hERG current change (%, negative = inhibition) at 10uM” value is on record as -26.1%.
Under `COc1ccc(C)cc1NC(=O)NC1CCN(Cc2ccccc2)CC1` stands -31.4%; under `O=C(NCCC1=CCCCC1)C1CCN(Cc2cnn(-c3ccccc3)c2-n2cccc2)CC1`, -51.8%.
For `CNS(=O)(=O)Cc1ccc2[nH]cc(CCN(C)C)c2c1`, the “hERG current change (%, negative = inhibition) at 10uM” value is given as 10.6%.
To `N#CC1(c2nc3ccccc3[nH]2)CC1c1ccc2c(c1)OCO2` (centres unmarked) belongs 0.101%; to `O=C(CSc1ncn[nH]1)Nc1ccc(Br)cc1F`, -5.57%.
Under `O=C(CC1(c2ccc(Cl)cc2)C2CC3CC(C2)CC1C3)NCCO` (centres unmarked) stands -7.17%.
To `CCc1ccc2c(CN(C)Cc3ccc(OC(F)F)c(OC)c3)cc(=O)oc2c1` belongs -72.5%; to `CN1CCN(c2ccccc2NC(=O)COc2ccc(Cl)cc2)CC1`, -59.9%.
As for `COc1ccc(Cl)cc1NC(=O)CNC(c1ccccc1)c1ccccc1`, the “hERG current change (%, negative = inhibition) at 10uM” value is 12.6%.
To `CC(C)(C)NCc1ccccc1OCc1cccs1.Cl` belongs 6.17%; to `Cc1cccc2sc(N(CCCN(C)C)C(=O)COc3ccc(Cl)cc3)nc12.Cl`, -60.5%; to `CC(C)c1ccc(/C=C2\SC(=O)N(CC(=O)NCCCn3ccnc3)C2=O)cc1`, -76.9%.
To `COc1cc(CNC2CCCC2)cc(Cl)c1OCc1ccccc1Cl.Cl` belongs -30%; to `CCOc1ncccc1C(=O)N1CCN(c2cc(Cl)ccc2C)CC1`, -4.75%.
To `O=C(CSc1nnc(-c2ccncc2)n1Cc1ccco1)Nc1nccs1` belongs -27%; to `CCN(CC)CCNC(=O)C(C)c1nn(CC)c(=O)c2ccccc12.Cl` (centres unmarked), 7.49%; to `O=C(CCC(=O)n1ncc2ccccc21)NCc1ccc(F)cc1`, -18.1%.
Regarding `COc1ccc(CCn2c(=O)[nH]c3cc(C(=O)NCCN4CCOCC4)ccc3c2=O)cc1OC`, the “hERG current change (%, negative = inhibition) at 10uM” value was found to be 0.353%.
Take `COc1ccc(N2CCN(C(=O)C3CCCN(c4ncnc5c4nc4n5CCCCC4)C3)CC2)cc1` (centres unmarked): the “hERG current change (%, negative = inhibition) at 10uM” value is on record as -68.7%.
To `COc1cc(Cl)c(CN2CCC(CCC(=O)NC3CC3)CC2)cc1OC` belongs -66.2%; to `COc1cccc(CN2CC(C(=O)NCCSc3nnnn3C)CCC2=O)c1` (centres unmarked), 18%; to `CS(=O)(=O)N1CCC(C(=O)Nc2cccc(C(F)(F)F)c2)CC1`, -14.2%.
